This passage reports cross-linked residues results from article PMC12215968.

Chain of YWHAE (P62258 whole entry): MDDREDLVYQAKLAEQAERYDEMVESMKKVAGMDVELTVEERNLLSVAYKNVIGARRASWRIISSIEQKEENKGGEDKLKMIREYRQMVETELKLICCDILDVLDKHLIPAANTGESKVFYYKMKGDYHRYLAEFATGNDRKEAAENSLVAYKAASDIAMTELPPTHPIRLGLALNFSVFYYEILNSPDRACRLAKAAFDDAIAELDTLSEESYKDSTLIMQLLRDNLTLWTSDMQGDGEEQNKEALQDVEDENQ
Chain of YWHAB, P31946 (P31946 whole entry): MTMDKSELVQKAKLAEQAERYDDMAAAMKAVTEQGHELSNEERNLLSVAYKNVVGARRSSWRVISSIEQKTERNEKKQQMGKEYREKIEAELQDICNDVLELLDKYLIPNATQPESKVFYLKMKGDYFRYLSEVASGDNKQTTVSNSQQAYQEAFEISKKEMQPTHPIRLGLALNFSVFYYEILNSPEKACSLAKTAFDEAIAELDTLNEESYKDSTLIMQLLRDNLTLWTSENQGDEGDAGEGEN
Chain of YWHAG, P61981 (P61981 whole entry): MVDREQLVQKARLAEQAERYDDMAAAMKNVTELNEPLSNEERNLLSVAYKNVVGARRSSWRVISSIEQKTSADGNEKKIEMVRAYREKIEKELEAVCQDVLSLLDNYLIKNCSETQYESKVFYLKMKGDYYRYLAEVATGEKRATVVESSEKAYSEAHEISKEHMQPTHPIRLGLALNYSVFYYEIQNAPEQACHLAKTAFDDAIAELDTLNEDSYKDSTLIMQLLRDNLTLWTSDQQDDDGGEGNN
Chain of YWHAQ, P27348 (P27348 whole entry): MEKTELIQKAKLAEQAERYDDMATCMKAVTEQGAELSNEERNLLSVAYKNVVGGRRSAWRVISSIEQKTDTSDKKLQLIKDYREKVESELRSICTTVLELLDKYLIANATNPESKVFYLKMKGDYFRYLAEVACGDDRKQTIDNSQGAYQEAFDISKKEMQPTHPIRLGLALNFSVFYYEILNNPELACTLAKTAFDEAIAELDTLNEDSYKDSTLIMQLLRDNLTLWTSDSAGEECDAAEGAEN

One assay has as its target SERBP1 (UniProt Q8NC51). Briefly: cross-linking mass spectrometry. To be noted: TSTO, in cells.
In the case of RPS28, P62857, the cross-linked residues result is reported as “K16 - K140”.

In the case of RPS3, P23396, the cross-linked residues entry was “K108 - K236”.

In the case of RPL34, P49207, the cross-linked residues entry is given as “K115 - K37”.

Turning to RPS15, P62841, the cross-linked residues result is “K58 - K327”.

As for RPL23A, P62750, the cross-linked residues entry is on record as “K30 - K68”.

Turning to RPS10, P46783, the cross-linked residues result is “K107 - K299”.

The next assay concerns the target YWHAE (UniProt P62258). Briefly: cross-linking mass spectrometry. To be noted: TSTO, in cells.
Regarding YWHAB, P31946, the cross-linked residues entry is listed as “K70 - K12”.

YWHAG, P61981: the cross-linked residues entry is recorded as “K69 - K12”.

With YWHAQ, P27348, the cross-linked residues result is “K68 - K12”.
